Only some compounds are listed: those with a hit (about 4.7% of all), similar ones and a draw of the others.
D1 PAM: enhances dopamine response at the human D1 receptor; P21728; HEK293 TREx D1 cells, calcium flux, dopamine EC20 potentiation; potentiation, % at 10 µM; 360,000 compounds, 0.036% hits; AID 504651; in the data active = potentiation above about 30%; also: 0% is about no effect
Target sequence (P21728 whole entry, looked up): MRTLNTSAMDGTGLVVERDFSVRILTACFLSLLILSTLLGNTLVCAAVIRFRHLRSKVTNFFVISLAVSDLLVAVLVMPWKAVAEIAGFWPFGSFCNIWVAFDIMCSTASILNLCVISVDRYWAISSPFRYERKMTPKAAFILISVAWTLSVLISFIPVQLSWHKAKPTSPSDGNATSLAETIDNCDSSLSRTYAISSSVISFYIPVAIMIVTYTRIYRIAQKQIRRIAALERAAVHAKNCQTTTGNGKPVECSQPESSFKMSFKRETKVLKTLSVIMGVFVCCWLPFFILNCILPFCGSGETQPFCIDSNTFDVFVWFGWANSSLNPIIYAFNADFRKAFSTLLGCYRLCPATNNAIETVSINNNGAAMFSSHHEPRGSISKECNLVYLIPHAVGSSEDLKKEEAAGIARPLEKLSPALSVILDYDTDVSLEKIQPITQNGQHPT
TRHR PAM: allosteric enhancers of human TRH receptor. P34981. TRHR cells, fluo-8 calcium fluorescence, EC20 TRH enhancement. enhancement, % at 2 µM. 360,000 compounds, 0.66% hits; in the data active = enhancement above about 30%; also: 0% is about no effect
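Enhancer read-out: after compound pinning and an initial kinetic agonist-mode read, an EC20 of TRH (10 nM final) was injected and fluo-8 calcium signal (Ex 480/Em 530) followed at 1 s/cycle for 100 cycles in TRHR-expressing cells.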
D1 ag: activates the human D1 dopamine receptor. activation, % at 2 µM. P21728. 360,000 compounds, 1% hits. HEK293 T-REx D1 cells, calcium flux, agonist mode; also: 0% is about no effect
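Agonism was scored from calcium flux recorded over 180 s (1 read/s) after pintool compound addition, following a 10-cycle baseline. Cells were inducible force-coupled HEK293 TREx D1, plated overnight at 30 C and loaded with no-wash calcium dye.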
D1 antag: human D1 dopamine receptor antagonism; P21728; 360,000 compounds, 3.2% hits; HEK293 TREx D1 cells, calcium flux, dopamine EC80; active compounds read low; activity change, negative = inhibition, % at 10 µM; in the data active = activity change below about -30%; also: % is scaled to controls: 0 for no effect and ±100 for the full control effect
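Inducible Hek293 Trex D1 cells (tetracycline, overnight, 30 C). Calcium dye 30–90 min RT. Antagonist mode: EC80 dopamine added after 180 s compound read.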
TRHR ag: TRH receptor (human) agonism. 360,000 compounds, 0.18% hits. P34981. activation, % at 2 µM. AID 493084. TRHR cells, calcium flux fluo-8, FDSS agonist mode; also: 0% is about no effect
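Steps: seed TRHR cells overnight; add fluo-8 no-wash Ca dye, RT 30 min–1.5 h; record 10 s baseline; pin-transfer compounds; monitor fluorescence 1 cycle/s for the agonist window. Calcium increases flag candidate agonists.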
Active calls of the source: *; x = not tested or not shown; ! = repeats disagree. Rule as the data show it, unless noted: active = activation above about 30%; inactive = the rest.

SMILES | D1 PAM | TRHR PAM | D1 ag | D1 antag | TRHR ag
Cc1cccc(-c2nc(CSc3nncn4c3cc3sccc34)c(C)o2)c1 | -3 | -6 | 1 | 1 | 0
COc1ccc(CCNc2oc(-c3ccccc3OC)nc2C#N)cc1 | -10 | -4 | -4 | -11 | -1
Clc1ccccc1OCCCCN1CCCC1 | -10 | -1 | 2 | 8 | 0
CSc1ccc(/C=N/Nc2nc(C)cc(=O)[nH]2)cc1 | -11 | -5 | 4 | -30* | 0
O=S(=O)(c1ccc(OC(F)(F)F)cc1)N1CCCC(c2ccccc2)C1 (stereo unspecified) | 11 | -14 | 18 | -34* | 4
CCN(CC(=O)Nc1cccc(S(=O)(=O)N(C)c2ccccc2)c1)Cc1ccccc1 | 4 | -8 | 11 | 2 | 2
O=C1c2ccccc2-c2onc3ccc(NCc4ccco4)c1c23 | -8 | 7 | 122* | -2 | 63*
CC(=O)Nc1ccc(S(=O)(=O)NC2CC(=O)N(c3ccc4c(c3)OCCO4)C2)cc1 (stereo unspecified) | -2 | 40* | 0 | -6 | 0
O=C(NCC(c1cccs1)S(=O)(=O)c1cccs1)c1ccc(C(F)(F)F)cc1 (stereo unspecified) | -3 | -1 | 4 | x | 0
Cc1ccc(Sc2cc(C(=O)NCCCN(C)C)c3ccccc3n2)cc1 | -2 | -1 | 34* | -10 | -2
O=C(NCCc1ccc(Cl)cc1Cl)c1cncc(Br)c1 | -12 | 8 | 4 | -38* | -1
CCOc1ccc(C2CC(c3ccccc3C)n3ncnc3N2)cc1 (stereo unspecified) | x | -4 | 14 | -40* | -1
CCC(=O)c1ccc(OCC(O)CNC(C)c2ccccc2)cc1 (stereo unspecified) | 4 | 0 | 7 | 5 | 1
O=C(O)C1CCCCC1C(=O)OCCCCOC(=O)C1CCCCC1C(=O)O (stereo unspecified) | -5 | 2 | 1 | -31* | 0
C=CCSc1nc(N)c(C#N)c(-c2ccc(C)cc2)c1C#N | -5 | 38* | 2 | -4 | 0
Cn1ccc(C(=O)Nc2ccc(Br)cc2Br)n1 | -16 | -2 | 1 | -43* | 0
COc1ccc(C(=O)Nc2nnc(S(=O)(=O)N3CCN(c4ccc(C)cc4)CC3)s2)cc1 | -2 | -5 | 0 | 8 | 0
c1ccc(COc2ccc(OCCN3CCCCC3)cc2)cc1 | -4 | 3 | 43* | -31* | 5
CN1CCN(C(=O)c2ccc(COc3ccc(Cl)cc3Cl)cc2)CC1 | -9 | 3 | 26 | -55* | 3
O=c1[nH]c2ccc(S(=O)(=O)N3CCN(S(=O)(=O)c4c(F)cccc4F)CC3)cc2[nH]c1=O | -7 | -6 | 2 | 5 | 0
CCSc1nnc(NC(=O)CC(C)C)s1 | -9 | 5 | 2 | 14 | -1
Cc1cc(C)c(C#N)c(SCC2COc3ccccc3O2)n1 (stereo unspecified) | 1 | 2 | 38* | -5 | -1
CCOC(=O)CN1C(=O)S/C(=C/c2ccc(N3CCCCC3)o2)C1=O | -2 | -1 | 55* | 11 | 22
CSc1ncc(Cl)c(C(=O)Nc2c(C(=O)c3ccc(Cl)cc3)oc3ccccc23)n1 | -1 | 47* | 3 | 1 | 0
CCOC(=O)C1=C(C)NC(=O)CC1c1ccccc1 (stereo unspecified) | 3 | 40* | -1 | 0 | -1
SMILES | D1 PAM | TRHR PAM | D1 ag | D1 antag | TRHR ag
CNC(=O)c1ccc(NC(=O)COc2ccc(-c3nn(C)c(=O)c4ccccc34)cc2)cc1 | -3 | 7 | 7 | 9 | 0
CCCCN(C)CCCNC(=O)c1cc(-c2cccnc2)nc2ccccc12 | 3 | 10 | 2 | -59*! | 0
COc1ccc(CCNCc2ccc(OCc3ccccc3)cc2)cc1 | 3 | 7 | 61* | 19 | 1
O=C(Nc1ccc(O)cc1)N1CCOCC1 | -2 | -2 | 5 | -39* | 1
Cc1cc(Cl)ccc1NS(=O)(=O)c1cc2[nH]c(=O)c(=O)[nH]c2cc1C | 2 | 3 | -1 | -10 | 0
CC1CN(C(=S)Nc2ccc(F)cc2F)CC(C)O1 (stereo unspecified) | 5 | -5 | 0 | 2 | 0
CC1=C(C(=O)OCc2ccccc2)C(c2cccc3ccccc23)NC(=O)N1CCCC(=O)O (stereo unspecified) | -1 | 3 | 1 | -39* | 0
COc1ccc(N(CC(C)C)S(=O)(=O)c2nnc(NC(=O)c3cccs3)s2)cc1 | -1 | 12 | 15 | -26 | 0
CCCOc1ccc(-c2nonc2NC(=O)c2oc3ccc(C)cc3c2C)cc1OCCC | -3 | -9 | 3 | -2 | 0
OCCCCNCc1ccc(OCc2ccc(Cl)cc2Cl)cc1 | -9 | 17 | 61* | -27 | 3
COc1ccc2[nH]cc(CCNC(=O)Cc3ccc(Br)cc3)c2c1 | 3 | 3 | 6 | 7 | -1
Cc1ccc2oc(=O)c3cnn(CC(=O)Nc4cccc(C(F)(F)F)c4)c3c2c1 | -4 | -3 | 0 | -1 | 0
Cc1cccc(C(=O)NC(=O)Nc2ccc(-c3cc(C(F)(F)F)nn3-c3ccccc3)cc2)c1 | 0 | -7 | 3 | -4 | 1
O=C(COc1cccc2ccccc12)N/N=C/c1ccccc1OCc1ccc(C(=O)O)cc1 | 1 | -5 | 36* | -6 | 0
Cn1c(-c2ccccc2)cnc1NCc1ccccc1 | -15 | 13 | 0 | -16 | 0
COc1ccc(NC(=O)C2=C(C)Nc3ncnn3C2c2cccn2C)cc1 (stereo unspecified) | 0 | -3 | 9 | -6 | 1
CSc1nsc(/C=C/Nc2cccc(Cl)c2)c1C#N | -8 | -3 | 7 | -33* | 2
CCOc1ccc(-c2nc3scc(-c4cccs4)c3c(=O)[nH]2)cc1 | -9 | 2 | 5 | -75* | 0
O=C1c2ccc(Oc3ccc([N+](=O)[O-])cc3)cc2C(=O)N1CCCO | 3 | 4 | 7 | -37* | 0
CC(CC(=O)Nc1cccc(S(=O)(=O)N2CCCCC2)c1)c1ccccc1 (stereo unspecified) | -1 | -9 | 10 | -5 | 1
COc1ccc(S(=O)(=O)NC2CC(=O)N(c3ccccc3)C2)cc1C (stereo unspecified) | 0 | 2 | 4 | -54* | 0
Nc1nc(C2CC2)c(Sc2sc(N)nc2C2CC2)s1 | 0 | -1 | 24 | -49* | 1
